NPSR antag = qHTS Assay for Antagonists of the Neuropeptide S Receptor: cAMP Signal Transduction; AID 1461, 2008; 1% of 220,000 active; Potency, µM (series often up to 38.3 µM), for the others: at the highest dose activity change, negative = inhibition, hits mostly inhibitors; CHO-NPSR cells, cAMP TR-FRET, antagonist mode; Q6W5P4; further: nearly all actives have a fitted effect of over 50% in size
Gal4-VP16 FLuc = VP16 counterscreen qHTS for inhibitors of ROR gamma transcriptional activity | Drosophila S2 Gal4-VP16 UAS-luciferase, luminescence, 20 h | Potency, µM (titrated, usually from 53.6 µM), inactives show at the top dose activity, negative = inhibition, hits mostly inhibitors | 3.5% of 310,000 active;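 further: Gal4-VP16 expression switched on by copper sulfate through the metallothionein promoter; nearly all actives have a fitted effect of over 50% in size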
RORg inh = qHTS for inhibitors of ROR gamma transcriptional activity. Drosophila S2 Gal4-RORgamma UAS-luciferase reporter, 20 h. AID 2551, 2010. 5.4% of 310,000 active. Nuclear receptor ROR-gamma (Mus musculus), P51450. Potency, µM (titrated, usually from 53.6 µM), without a hit: at the highest dose activity change, negative = inhibition, usual class: inhibitors; further: nearly all actives have a fitted effect of over 60% in size
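Stable Schneider cell line, Gal4 DNA-binding domain fused to ROR gamma, UAS-luciferase. Cmpd 1 hr RT → CuSO4 700 uM final → 20 hr RT → luciferase reagent 10 min → luminescence.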
B2AR arrestin = qHTS assay of beta-arrestin-biased ligands of beta2-adrenergic receptor; Potency, µM (top dose mostly 46.1 µM), for inactives: at the highest dose activation, actives largely listed as activators; beta-arrestin recruitment to beta2AR, cell-based reporter; 0.02% of 330,000 active;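 further: 0% = DMSO controls and full agonism = EC100 isoproterenol or metaproterenol; nearly all actives have a fitted effect of over 65% in size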
Target sequence (P07550 whole entry, looked up): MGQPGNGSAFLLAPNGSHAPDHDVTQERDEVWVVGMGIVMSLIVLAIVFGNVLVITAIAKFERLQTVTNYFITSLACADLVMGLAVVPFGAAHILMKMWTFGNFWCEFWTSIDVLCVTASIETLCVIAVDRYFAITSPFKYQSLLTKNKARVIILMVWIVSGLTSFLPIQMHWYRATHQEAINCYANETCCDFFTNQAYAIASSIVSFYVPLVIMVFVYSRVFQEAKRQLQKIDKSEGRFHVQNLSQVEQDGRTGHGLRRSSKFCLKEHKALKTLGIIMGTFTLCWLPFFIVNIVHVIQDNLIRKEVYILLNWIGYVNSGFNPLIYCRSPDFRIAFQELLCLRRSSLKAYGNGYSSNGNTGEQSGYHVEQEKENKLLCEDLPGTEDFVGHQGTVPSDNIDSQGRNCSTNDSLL
Active calls of the source: *; ? = inconclusive; nt = no result given; [ ] = dose if it differs, or a comment. Only some compounds are listed: those with a hit (about 5.7% of all), similar ones and a draw of the others. The call rests on the fitted dose curve; in most records, active means well fitted curve in the direction sought with a large enough effect; inconclusive means small, poorly fitted or top-dose-only effect, or another doubt; inactive means no such curve, though single readings can be large; an effect the other way counts as inactive or inconclusive. Unless noted, on the % scale 0 is the no-effect control and ±100 the full control effect; potency means the concentration at half of the fitted maximal effect.

SMILES	NPSR antag	Gal4-VP16 FLuc	RORg inh	B2AR arrestin
FC(F)(F)c1cccc(Nc2cc(-c3ccccc3)nc3ncnn23)c1	1%	-11%	2µM*	-1%
Cc1onc(-c2c(F)cccc2Cl)c1C(=O)NC1=NCCS1	-27%[46.1 µM]	22µM*	14µM*	-1%
Cc1ccc(S(=O)(=O)CCC(=O)c2cccc([N+](=O)[O-])c2)cc1	nt	5µM*	4µM*	-1%
Cc1cc(C(=O)N/N=C/c2ccc(N(C)C)o2)cs1	nt	6.3µM*	13µM*	0%
C=CCNC1=C(Cl)C(=O)c2ccccc2C1=O	3%	?	13µM*	-2%
COc1ccc(OC)c(-c2ccc(C(=O)O)o2)c1	nt	9%[96.6 µM]	3%[96.6 µM]	nt
CN(C)C(=O)c1ccc(-c2cncnc2NCCc2cnc[nH]2)cc1	nt	-5%	10%	nt
CC(C)CNC(=S)NNC(=O)c1csc2c1CCCC2	-6%[46.1 µM]	?	7.1µM*	0%
O=C(NC(=S)Nc1ccc(S(=O)(=O)N2CCCCC2)cc1)c1cccs1	-22%	?	4.5µM*	0%
COc1cccc(-c2nn(C)c3sc(C(=O)NCc4ccc5c(c4)OCO5)cc23)c1	-22%[46.1 µM]	-16%	-28%	0%
CCCCc1ccc(NC(=O)COc2ccc(C(=O)Nc3ccccc3OC)cc2)cc1	-18%[46.1 µM]	-25%	-17%	0%
CC(=O)/C(N=Nc1ccc(C(=O)O)cc1[N+](=O)[O-])=C(\C)O	5%	-2%	0%	0%
CCCOC(=S)NC(=O)c1sc2ccccc2c1Cl	3%[46.1 µM]	-9%	1%	0%
CCOC(=O)c1sc(NCc2ccco2)c(-c2nc3ccccc3s2)c1N	-24%[46.1 µM]	6%	19%	-1%
Cc1cc(-n2c(C)cc(C(=O)CN3C(=O)C(=O)N(C)C3=O)c2C)no1	nt	nt	nt	0%
CCN(CC)CCN(C(=O)c1ccc2ccccc2c1)c1nc2cc3c(cc2s1)OCO3	nt	-13%	34%	0%
Cn1cc(Br)c(C(=O)NC2CCCCCC2)n1	nt	22%	2%	0%
O=C(CS(=O)(=O)c1ccccc1)Nc1ccc(Cl)cn1	nt	27%	36%	3%
CC[C@H]1C2=C3C(CC[C@H]4C(OCc5ccc(F)cc5C(F)(F)F)OC[C@](C)([C@@H]34)N(C(=O)OC(C)(C)C)C2)C(COC(C)=O)C1COC(C)=O (stereo not given in full)	nt	7%	-2%	nt
COc1ccc(-c2csc(CCN3N=C(C)CC3=O)n2)cc1	-12%	-7%	43%	0%
COc1cc(CNCc2ccccn2)ccc1OCc1c(Cl)cccc1Cl	4%[46.1 µM]	20µM*	14µM*	0%
C(=C\c1ccccc1)/C=N/Nc1nc(N2CCCCC2)nc(N2CCCCC2)n1	-5%[46.1 µM]	-1%	0.79µM*	-1%
Cc1ccc(S(=O)(=O)N[C@H]2COC(=O)[C@H](C)COC(=O)C/C=C\[C@H]2C)cc1	nt	1%[10 µM]	11%[10 µM]	nt
CC(C)CNC(=S)Nc1ccc(S(N)(=O)=O)cc1	-6%	-9%	-4%	4%
Cc1cc(N2CCCCC2)nc(NCc2ccccc2)n1	6%[46.1 µM]	?	20µM*	0%
SMILES	NPSR antag	Gal4-VP16 FLuc	RORg inh	B2AR arrestin
Cc1ccc2oc(/N=C(\N)NC(=O)C(C)(C)C)nc2c1	-28%	0.45µM*	0.05µM*	-1%
Brc1ccc(-c2nc(-c3ccccn3)no2)o1	0%[46.1 µM]	7.1µM*	?	-1%
Fc1ccc(-c2cn3ccccc3n2)cc1	nt	?	?	-1%
Cc1c(NC(=S)NC(=O)Cc2ccccc2)cccc1C(=O)O	-1%[46.1 µM]	-3%	1%	-1%
CC(=O)c1cccc(NC(=O)CC2S/C(=N/N=C/c3ccccc3)NC2=O)c1 (stereo not given)	-4%	-11%[10 µM]	0%	0%
O=C(N/N=C/c1ccc(N2CCCCC2)o1)C(O)(c1ccccc1)c1ccccc1	-31%	13µM*	11µM*	3%
Cc1ccc(C(=O)NNC(=S)NCC2CCCO2)cc1[N+](=O)[O-] (stereo not given)	nt	-22%	5.6µM*	-1%
c1ccc(-c2csc3ncnc(NCCCN4CCOCC4)c23)cc1	22%	-20%	8%	0%
CCn1ncc(C2=NOC(C(=O)Nc3ccc4c(c3)OCO4)C2)c1C (stereo not given)	?	16µM*	14%	0%
COc1ccc(OC)c(S(=O)(=O)N2CCC(C(=O)N3CCc4ccccc4C3)CC2)c1	-15%[46.1 µM]	0%	-1%	0%
CC(C(=O)NCc1ccco1)n1ccc2cc(S(=O)(=O)N3CCCCC3)ccc21 (stereo not given)	nt	-2%	1%	0%
COc1ccc(CNS(=O)(=O)c2ccc3c(c2)CC(C)N3C(=O)C2CC2)cc1 (stereo not given)	nt	18µM*	?	0%
CCC(C)CCN1CCN=C1Nc1ccccc1 (stereo not given)	nt	nt	nt	0%
O=c1c(Oc2ccccc2F)coc2cc(OCc3cnn(-c4ccccc4)c3)ccc12	-33%	2%	-10%	0%
CCC(=O)Nc1ccccc1C(=O)OCC(=O)c1ccccc1	-14%[46.1 µM]	-26%	10µM*	0%
CCOC(=O)/C(C#N)=C\c1ccc(CC)s1	-14%[46.1 µM]	?	12%	0%
Cc1ccn2c(Nc3ccccc3)c(-c3ccccn3)nc2c1	?	-16%	16µM*	0%
COc1cccc(NC(=O)CN2C(=O)COc3ccc(S(=O)(=O)N4CCC(C)CC4)cc32)c1	nt	-5%	45%	-1%
Cc1[nH]c2ccccc2c1C(=O)/C=C\c1ccccc1Cl	-16%	-3%	13µM*	-1%
CCc1nc(C(N)=O)c2[nH]c(=O)n(-c3ccc(OC)cc3OC)c2n1	nt	-10%	-30%	0%
Cn1c(-c2ccccc2)cc2c3no[n+]([O-])c3ccc21	?	?	6.3µM*	-1%
CCc1nc(SCC(=O)c2ccc3c(c2)OCCO3)c2ccccc2n1	-15%[46.1 µM]	?	-15%	-1%
COc1cc([N+](=O)[O-])cc(/C=N/NC(=O)C(C)Nc2cccc(C)c2)c1O (stereo not given)	-16%[46.1 µM]	1.1µM*	0.89µM*	0%
COC(=O)C(NC(=O)COc1ccccc1)(Nc1nc2c(s1)CCCC2)C(F)(F)F (stereo not given)	-20%[46.1 µM]	20µM*	?	0%
O=c1c(CCc2ccccc2)nc2cnc(N3CCOCC3)nc2n1-c1ccccc1	nt	3%	8%	nt
O=C(N/N=C/c1cnc(N2CCCCC2)s1)c1ccc(Cl)cc1	-24%	?	2.2µM*	0%
CCCCn1c(=O)[nH]c(=O)c2c1nc(Cn1ncc(Cl)c(Cl)c1=O)n2CCC	nt	7.9µM*	16µM*	0%

Compound activity deposited in PubChem BioAssay by National Center for Advancing Translational Sciences (NCATS).
